# RORgamma inh = blocks mouse ROR gamma transcriptional activity; P51450; Drosophila S2 Gal4-RORgamma UAS-luciferase reporter, 20 h; Potency, µM (doses to about 53.6 µM), for inactives: at the top dose activity change, negative = inhibition, usual class: inhibitors; 310,000 tested, 5.4% active; also: nearly all actives have a fitted effect of over 60% in size
# Target sequence (P51450 whole entry, looked up, the tested form may be a part): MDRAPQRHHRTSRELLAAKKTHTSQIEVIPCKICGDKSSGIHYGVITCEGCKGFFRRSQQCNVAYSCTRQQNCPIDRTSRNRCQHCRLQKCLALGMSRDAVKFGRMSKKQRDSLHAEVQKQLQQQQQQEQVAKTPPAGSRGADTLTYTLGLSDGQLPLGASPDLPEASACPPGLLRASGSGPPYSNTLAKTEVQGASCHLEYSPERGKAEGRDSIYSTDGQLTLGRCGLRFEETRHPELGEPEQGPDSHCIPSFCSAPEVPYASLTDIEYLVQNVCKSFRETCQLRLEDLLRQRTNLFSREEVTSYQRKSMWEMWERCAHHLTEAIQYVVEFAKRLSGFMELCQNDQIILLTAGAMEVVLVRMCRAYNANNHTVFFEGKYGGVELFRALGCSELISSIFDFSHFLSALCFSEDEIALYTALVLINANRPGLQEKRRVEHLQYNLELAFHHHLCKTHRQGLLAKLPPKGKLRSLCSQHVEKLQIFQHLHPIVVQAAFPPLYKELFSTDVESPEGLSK
#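 Using a luciferase readout, inhibitors were identified by reduced reporter activity in Drosophila cells coexpressing a copper-inducible Gal4–ROR gamma fusion and UAS-driven Photinus luciferase, incubated 20 hr after 700 uM copper sulfate.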
# KinaseGlo FLuc = blocks Kinase-Glo luciferase, a counter-screen artifact. 200,000 tested, 0.28% active. Q27757. Kinase-Glo luciferase, ATP luminescence, 8 min. AID 1379. Potency, µM (doses to about 38.3 µM), for the others: top-dose activity change, negative = inhibition, usual class: inhibitors; also: nearly all actives have a fitted effect of over 60% in size
#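 Light output from Kinase-Glo luciferase with luciferin and 10 uM ATP in 50 mM imidazole pH 7.2, KCl, MgCl2, Tween 20, BSA; compound pin-delivered, 8-min ambient incubation, then luminescence read.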
# Gal4-VP16 FLuc = inhibits Gal4-VP16 luciferase reporter, ROR gamma counter-screen | Drosophila S2 Gal4-VP16 UAS-luciferase, luminescence, 20 h | Potency, µM (series often up to 53.6 µM), without a hit: at the top dose activity, negative = inhibition, hits mostly inhibitors | 310,000 tested, 3.5% active | AID 2546;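 also: Gal4-VP16 expression switched on by copper sulfate through the metallothionein promoter; nearly all actives have a fitted effect of over 50% in size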
# Active calls of the source: *; u = inconclusive; x = no result shown; [ ] = dose if it differs, or a comment. Shown are actives, neighbours in structure and some others; about 6.4% of the full set was active somewhere. Calls follow the shape of the dose curve; as a rule, active = well fitted curve in the direction sought with a large enough effect; inconclusive = small, poorly fitted or top-dose-only effect, or another doubt; inactive = no such curve, though single readings can be large; an effect the other way counts as inactive or inconclusive. % is scaled to controls: 0 for no effect and ±100 for the full control effect; potency is read from the fitted curve at half-maximal effect.
SMILES,RORgamma inh,KinaseGlo FLuc,Gal4-VP16 FLuc
CC(=O)OC/C=C(\C)CC/C=C(\C)CC/C=C(\C)CC/C=C(\C)CC/C=C(\C)CC/C=C(\C)CC/C=C(\C)CC/C=C(\C)CCC=C(C)C,5.9%,0.7%,-1.1%
COc1cccc(NC(=S)/C(=C(\[O-])c2cc(C)n(-c3ccccc3F)c2C)[n+]2ccc(N(C)C)cc2)c1,31.8%,-2.5%,-10.2%
CCCCN(C)C(=O)Cn1ncc2c3ccccc3n(CCC)c2c1=O,31.8%,x,-1.5%
O=c1c2ccccc2oc2ccc(NCCCN3CCOCC3)cc12,u,x,-21.1%
CCCCSc1ccc2nc(-c3ccc(C#N)cc3)cn2c1,-3.3%,5.7%,2.3%
COCC(=O)N1CCC2(CC1)CCN(c1ccncc1)CC2,-3.1%,-1.5%,-4.3%
CCCCC/C=C\C/C=C\C/C=C\C=C\C(=O)CCCC(=O)O,3.9%,2.3%,7.1%
CCc1ccc(NC(=S)Nn2cnnc2)cc1,1.12µM*,4.1%,-0.3%
Fc1cccc(/C=N/Nc2ccc3ccccc3n2)c1,7.08µM*,-2.5%,u
Cc1ccc(NC(=S)NNS(=O)(=O)c2ccc3ccccc3c2)cc1Cl,11.2µM*,x,u
COc1ccc(-n2c(=S)[nH]c3cc(C(=O)N4CCN(c5ccccc5)CC4)ccc3c2=O)cc1,10µM*,x,u
NC(=S)N/N=C/c1cn(CCC(=O)O)nc1-c1cccc(Br)c1,u,x,-4.8%
CC12CC[C@@](C(=O)O)(C(=O)C1=O)C2(C)C,14.9%,-1.5%,2.1%
CC(=O)C1=C(C)NC(SCC(=O)c2ccc(C)cc2)=C(C#N)C1c1ccco1 (configuration not stated),u,3.6%,2.82µM*
CCc1ccc(S(=O)(=O)Nc2cc(SCC(=O)O)c(O)c3ccccc23)cc1,-38.0%,-3.0%,u
CS(=O)(=O)N(CC(=O)N1CCN(Cc2ccc3c(c2)OCO3)CC1)Cc1ccc(Cl)cc1,-20.0%,3.8%,10µM*
CC(C)Oc1ccccc1/C=N/NC(=O)c1ccc(F)cc1,-36.9%,-3.0%,5.7%
CC(CCc1ccccc1)NC(=O)c1ccc(NC(=O)c2cccc(Br)c2)cc1 (configuration not stated),0.4%,1.8%,-10.4%
COc1ccc(C(C)=O)cc1CSc1nnc(-c2ccccc2O)n1-c1ccccc1,2.82µM*,-3.7%,-12.7%
COc1cc2c(cc1OC)C(c1ccc(Br)cc1)NC(=O)C2 (configuration not stated),30.8%,x,24.6%
CC(C)CN(C(=O)CN1CCN(c2ccc([N+](=O)[O-])cc2)CC1)c1c(N)n(CC(C)C)c(=O)[nH]c1=O,4.1%,2.6%,-7.2%
O=C(Cn1cncn1)NCCCc1ccccc1,5.4%,4.5%,10.7%
CN(CCc1ccccn1)C(=O)CCC1CCCN(C(=O)c2ccsc2)C1 (configuration not stated),6.6%,x,-9.2%
N#C/C(=C\c1cccs1)C(=O)NCc1ccccc1,34.1%,-0.7%,15.4%
CCOc1ccc(/C=N/n2c(C3CCCCC3)n[nH]c2=S)cc1,3.98µM*,x,u
SMILES,RORgamma inh,KinaseGlo FLuc,Gal4-VP16 FLuc
CCCC(c1nnnn1Cc1ccc(OC)cc1)N1CCN(C(=O)c2ccco2)CC1 (configuration not stated),-0.8%,x,-22.1%
CN1CCN(C(CC(=O)Nc2cccc(O)c2)C(=O)O)CC1 (configuration not stated),-9.8%,x,-13.2%
Cc1ccc(NC(=O)c2ccc3nsnc3c2)c(Cl)c1,-16.5%,x,u
COc1ccc(C(=O)c2no[n+]([O-])c2C(=O)c2ccc(OC)cc2)cc1,u,3.0%,u
CNC(=S)N(CCc1c(C)[nH]c2ccc(OC)cc12)Cc1cc(OC)c(OC)c(OC)c1,16.9%,-3.4%,-7.6%
Cc1ccc(-c2nc3sc(C(N)=O)c(N)c3c3c2CCCC3)cc1,-43.0%,0.3%,-1.8%
CC(=O)c1cccc(NC(=S)NC(=O)c2ccc(Cl)cc2)c1,7.08µM*,0.6%,8.91µM*
Cc1ccc(Cl)cc1NC(=S)NN,8.91µM*,x,u
COc1ccc2nc(NC(=O)c3cccnc3SC)sc2c1,u,-1.6%,10.1%
O=C(Nc1nnc(-c2ccc(F)cc2)o1)c1cccc([N+](=O)[O-])c1,0.398µM*,0.7%,0.794µM*
CNc1ccc(Br)cc1C(O)c1ccccc1 (configuration not stated),12.6µM*,x,u
O=C(Nc1ccc2ccccc2c1)c1cnccn1,20.2%,-9.4%,-4.8%
CC(C)(C)C(=O)CNCC(=O)C(C)(C)C,-26.3%,-1.1%,-1.5%
COc1ccc(Cl)cc1N1C(=O)CN(Cc2cc(OC)c(OC)c(OC)c2)C1=S,-13.2%,x,-0.1%
COc1cccc(C(=O)N2CCC(C(=O)NCc3ccc(C)cc3)CC2)c1,-20.3%,x,-12.6%
CC(=O)c1ccc(NS(=O)(=O)c2ccc(CC(C)C)cc2)cc1,u,2.8%,10µM*
CC1(C)CC(=O)c2c(O)cc(OCC(=O)N3CCN(c4ccccc4)CC3)cc2O1,35.7%,x,-2.0%
Cc1cc(C)n(Cc2ccc(C(=O)N/N=C/c3ccc(-c4ccc([N+](=O)[O-])cc4)o3)o2)n1,8.91µM*,x,6.31µM*
CCN(CC)CCCn1c(=S)[nH]c2ccc(Cl)cc2c1=O,11.2µM*,3.5%,u
S=C(NCCc1ccccc1)Nc1c(Cl)cccc1Cl,12.6µM*,x,-27.2%
COc1ccccc1-c1cc(-c2cc(Cl)ccc2O)n[nH]1,-44.8%[10 µM],-3.2%,-21.7%
C/C(=N\NC(=O)COc1cc(C)cc(C)c1)c1cccc(NC(=O)C2CCC2)c1,15.8%,x,-0.1%

# Screens: PubChem, National Center for Advancing Translational Sciences (NCATS)
